Screening results: PubChem, National Center for Advancing Translational Sciences (NCATS)
This excerpt belongs to a sample that is enriched for hits.
TDP1 block: inhibitors of human tyrosyl-DNA phosphodiesterase TDP1; Q9NUW8; recombinant TDP1, AlphaScreen DNA substrate cleavage; Potency, µM (titrated, usually from 130 µM), usual class: inhibitors; actives 0.28% (n = 350,000); AID 485290; also: nearly all actives have a fitted effect of over 40% in size
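Tdp1 1 nM final; 15 min RT w/ cpd; substrate 15 nM, 5 min; beads 10 ug/ml, 10 min; AlphaScreen read. Neg ctrl: no enzyme.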
GCN5L2 inh: blocks human GCN5L2 histone acetyltransferase; Q92830; Potency, µM (titrated, usually from 58.9 µM), most hits filed as inhibitors; actives 0.21% (n = 390,000); GCN5L2 HAT assay, ThioGlo1 CoA-SH fluorescence
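GCN5L2 (20nM final) in 50mM HEPES, 0.1mM EDTA pH 7.5, 0.01% Tween-20 was preincubated 15 min at room temperature with compound, then given ThioGlo1 (50uM), H3(1-25) peptide (75uM) and acetyl-CoA (70uM); CoA-thiol fluorescence (Ex340/Em540) was read at 0 and 20 min.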
APE1 inh: inhibitors of human APE1 endonuclease; P27695; recombinant APE1, TAMRA/BHQ-2 abasic DNA cleavage fluorescence; Potency, µM (titrated, usually from 65.8 µM), most hits filed as inhibitors; actives 0.35% (n = 350,000); AID 2517; also: nearly all actives have a fitted effect of over 55% in size
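Activity was derived from the fluorescence gain between first and third kinetic reads (60 s intervals, ex 525/em 598 nm) after 50 nM THF-abasic TAMRA/BHQ-2 duplex was added to 0.75 nM APE1 preincubated 15 min with compound.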
RECQ1 helicase: inhibitors of human RECQ1 DNA helicase; P46063; RECQ1 DNA unwinding, red fluorescence kinetic read; Potency, µM (top dose mostly 57.3 µM), most hits filed as inhibitors; actives 0.54% (n = 240,000); AID 2549; also: nearly all actives have a fitted effect of over 30% in size
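50 nM RECQ1T1 preincubated 15 min with compound in Tris pH 8.0 buffer with MgCl2, DTT, Tween-20 and 2.5 ug/ml poly(dI-dC); started with 200 nM TAMRA/BHQ-2 forked duplex and 2 mM ATP. Unwinding read as fluorescence (525/598 nm), two reads 2 h apart.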
BLM helicase inh: Bloom syndrome helicase (human) inhibition. P54132. recombinant BLM DNA unwinding, fluorescence dequenching. Potency, µM (highest dose often 56.1 µM), hits mostly inhibitors. actives 0.2% (n = 350,000). AID 2528; also: nearly all actives have a fitted effect of over 35% in size
KDM4E inh: JMJD2E (human) inhibition; JMJD2E catalytic domain, FDH-coupled NADH fluorescence (FDH is formaldehyde dehydrogenase); Potency, µM (highest dose often 57.1 µM), usual class: inhibitors; B2RXH2; actives 1.6% (n = 230,000); active = well fitted inhibition curve with a large enough effect, not every such curve was filed as active; inconclusive = small, poorly fitted or top-dose-only effect, or another doubt; inactive = no such curve, though single readings can be large or run the other way; also: nearly all actives have a fitted effect of over 50% in size
Large screens that a line does not name were inactive; ! = a repeat was not active. Unless noted, calls follow the shape of the dose curve; as a rule, active = well fitted curve in the direction sought with a large enough effect; inconclusive = small, poorly fitted or top-dose-only effect, or another doubt; inactive = no such curve, though single readings can be large; an effect the other way counts as inactive or inconclusive.

O=C(Nc1nc2ccccc2n1CCN1CCOCC1)c1ccccc1	none (no result: TDP1 block, RECQ1 helicase, KDM4E inh)
O=C(O)CCc1ccc(-c2cccs2)n1CCC(=O)O	APE1 inh 14µM, KDM4E inh inconclusive (no result: TDP1 block)
Cc1cc2nc(-c3ccc(SCc4ccccc4C#N)nc3)[nH]c2cc1C	KDM4E inh inconclusive
COc1ccc(N/N=C/c2c(C(=O)O)ccc3ccccc23)cc1	APE1 inh inconclusive, KDM4E inh 25.1µM
COc1cc(CC(=O)O)ccc1O	none
COc1ccccc1N=Nc1[nH]c2ccc(C)cc2c1O	none
CC(C)(C)c1ccc(O)c(N=Cc2cc(Br)ccc2O)c1	KDM4E inh 28µM
CCN(CC)c1ccc(/C=N/Nc2ccc(C)cc2)c(O)c1	KDM4E inh inconclusive
Nc1ccccc1Sc1nc2ccccc2[nH]1	GCN5L2 inh inconclusive, KDM4E inh 13µM
CCOC(=O)C1=C(CSc2nc(-c3ccccc3)ccc2C#N)OC(N)=C(C#N)C1c1ccc(OC)cc1 (stereo unspecified)	RECQ1 helicase 10µM
COc1cc2[nH]c(Cl)c([N+](=O)[O-])c2cc1OC	APE1 inh inconclusive, BLM helicase inh inconclusive, KDM4E inh 12.6µM (no result: TDP1 block)
COC(=O)c1ccn(CC(=O)NC2CCCCC2)n1	TDP1 block 28µM, APE1 inh 30µM (no result: RECQ1 helicase, KDM4E inh)
NS(=O)(=O)c1ccc(N=Nc2c[nH]c(=O)c(O)c2)cc1	APE1 inh inconclusive, KDM4E inh 32µM
Nc1sc2c(c1C(=O)NC1CCS(=O)(=O)C1)CCCC2 (stereo unspecified)	KDM4E inh 28µM
Nc1cc(C(=O)O)c(O)c(S(=O)(=O)O)c1	APE1 inh 28µM (no result: TDP1 block, GCN5L2 inh, BLM helicase inh, KDM4E inh)
OCc1ccc(O)c2ncccc12	KDM4E inh 16µM
Cc1ccc(CNc2ncnc3ccc(-c4ccc5c(c4)OCO5)cc23)s1	none (no result: GCN5L2 inh, APE1 inh, RECQ1 helicase, BLM helicase inh, KDM4E inh)
Cc1ccc(-c2nnc(Nc3ccc(Br)cc3)c3ccccc23)cc1S(=O)(=O)NCC1CCCO1 (stereo unspecified)	none (no result: TDP1 block, APE1 inh, RECQ1 helicase, KDM4E inh)
Cc1cc(=O)n(CCO)c(O)c1C#N	KDM4E inh inconclusive
CC1(c2ccccc2)NC(=O)N(CC(=O)NCCC2=CCCCC2)C1=O (stereo unspecified)	GCN5L2 inh 28µM
CCNc1nc(NCC)n2c(SCC(=O)Nc3ccc(OC)c(OC)c3)nnc2n1	APE1 inh inconclusive (no result: RECQ1 helicase, BLM helicase inh, KDM4E inh)
CCOC(=O)N/N=C/c1ccc(N(CC)CC)cc1O	KDM4E inh 28µM
CC1CCN2c3ccccc3CC3(C(=O)OC(C)(C)OC3=O)C2C1 (stereo unspecified)	none (no result: GCN5L2 inh, APE1 inh, RECQ1 helicase, BLM helicase inh, KDM4E inh)
CC(C)(C)c1nnc(N/N=C/c2ccccc2)n(N)c1=O	none
Cc1ccc(NC(=O)CSc2nnc(-c3cccc([S+](=O)([O-])N4CCCC4)c3)n2-c2c(C)cccc2C)cc1	none (no result: TDP1 block, GCN5L2 inh, RECQ1 helicase, BLM helicase inh, KDM4E inh)
N[C@@H](Cc1cc(I)c(Oc2ccc(O)c(I)c2)c(I)c1)C(=O)O	GCN5L2 inh inconclusive, BLM helicase inh 25µM!
CCS(=O)(=O)N1Cc2ccccc2CC1C(=O)Nc1nc2c(C)cccc2s1 (stereo unspecified)	KDM4E inh 25µM
CSCC[C@H](NC(=O)[C@H](CC(C)C)NC(=O)CNC(=O)[C@@H]1CCCN1C(=O)[C@H](Cc1ccccc1)NC(=O)[C@H](Cc1ccccc1)NC(=O)[C@H](CC(=O)O)NC(=O)[C@H](Cc1cnc[nH]1)NC(=O)[C@H](CCSC)NC(=O)[C@@H](N)CC(=O)O)C(N)=O	APE1 inh inconclusive, RECQ1 helicase 11µM (no result: KDM4E inh)
NC(=O)c1cccnc1Oc1ccccc1	none
Cc1ccc(S(=O)(=O)/N=C/c2c(O)ccc3ccccc23)cc1	none (no result: RECQ1 helicase, KDM4E inh)
